Compound activity: PubChem BioAssay, National Center for Advancing Translational Sciences (NCATS)
HEK293 tox – cytotoxic in the GLP-1 receptor inverse agonist counter-screen; HEK293 cAMP-luciferase reporter cells, luminescence, 24 h; Potency, µM (doses to about 38.3 µM), for inactives: at the highest dose activity change, negative = inhibition, most hits filed as inhibitors; 410,000 tested, 0.13% active; AID 624418;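 also: loss of luciferase light is scored as toxicity; % is scaled to controls: 0 for no effect and ±100 for the full control effect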
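Seeding density was 200 cells/uL; after overnight-length (12 h) culture, 23 nL compounds went on for 24 h at 37 °C. Readout used a luciferase detection reagent, luminescence taken after 12 min at room temperature.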
GLP-1R inv ag – GLP-1 receptor (human) inverse agonism. P43220. HEK293 GLP-1R CRE-luciferase, luminescence, 24 h; GLP-1R form is constitutively active. Potency, µM (titrated, usually from 38.3 µM), inactives show top-dose activity change, negative = inhibition, actives largely listed as inhibitors. 410,000 tested, 1.6% active; also: % is scaled to controls: 0 for no effect and ±100 for the full control effect; nearly all actives have a fitted effect of over 55% in size
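Inverse agonism was detected as reduced cAMP-driven luciferase luminescence after 24 h compound treatment. The cells were HEK293 clones expressing constitutively active human GLP-1R with the reporter. Reporter-only and GPR119 cell lines served as counterscreen controls.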
PTHR1 agonist – PTHR1 (human) receptor agonism. Q03431. HEK293 GP2 PTHR1 cells, GloSensor cAMP luminescence, 1 h. Potency, µM (titrated, usually from 115 µM), without a hit: at the top dose activation, hits mostly activators. 410,000 tested, 0.075% active. AID 743266; also: nearly all actives have a fitted effect of over 55% in size
Target sequence (Q03431 whole entry, looked up): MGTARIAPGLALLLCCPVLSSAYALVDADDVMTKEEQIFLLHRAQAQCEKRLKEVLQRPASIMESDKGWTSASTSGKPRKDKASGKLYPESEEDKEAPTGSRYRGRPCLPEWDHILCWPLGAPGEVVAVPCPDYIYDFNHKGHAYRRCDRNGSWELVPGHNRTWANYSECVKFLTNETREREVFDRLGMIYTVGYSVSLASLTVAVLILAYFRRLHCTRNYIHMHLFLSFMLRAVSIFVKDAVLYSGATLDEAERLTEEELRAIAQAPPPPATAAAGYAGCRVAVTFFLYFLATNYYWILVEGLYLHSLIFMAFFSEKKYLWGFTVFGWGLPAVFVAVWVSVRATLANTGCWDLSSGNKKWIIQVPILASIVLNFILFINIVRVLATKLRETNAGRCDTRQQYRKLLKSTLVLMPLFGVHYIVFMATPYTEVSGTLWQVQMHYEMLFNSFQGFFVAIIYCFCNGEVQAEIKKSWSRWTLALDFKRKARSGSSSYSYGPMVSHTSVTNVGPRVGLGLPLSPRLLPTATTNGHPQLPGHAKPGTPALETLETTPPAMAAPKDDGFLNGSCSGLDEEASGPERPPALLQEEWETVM
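HEK-293-derived GP2 cells expressing PTHR1 and a GloSensor cAMP reporter, 3,000/well, plated overnight, given luciferin plus IBMX (each 0.5 mM as added) for 1 h at 37 °C, then compound for 1 h at 37 °C. Luminescence was read after 15 min at room temperature.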
GLP1R ag – GLP-1 receptor (human) agonism. HEK293 GLP-1R CRE-luciferase, luminescence, 4-6 h; cells express a hypersensitive GLP-1R form. Potency, µM (highest dose often 45.6 µM), inactives show at the highest dose activation, most hits filed as activators. 380,000 tested, 0.007% active. AID 624172. P43220; also: % of control where 0% means no effect
Active calls of the source: *; i = inactive; ? = inconclusive; . = no result given; [ ] = remark or other dose. A selection: hits, their analogues and other compounds. The true share with any hit is near 1.7%. Calls follow the shape of the dose curve; as a rule, active = well fitted curve in the direction sought with a large enough effect; inconclusive = small, poorly fitted or top-dose-only effect, or another doubt; inactive = no such curve, though single readings can be large; an effect the other way counts as inactive or inconclusive. Potency is read from the fitted curve at half-maximal effect.

SMILES	HEK293 tox	GLP-1R inv ag	PTHR1 agonist	GLP1R ag
O=C(CCC(=O)c1ccc(F)cc1)Nc1ccc(Cl)cc1	-1.0%	-13.8%	-19.4%	.
CCOc1cc(CNc2ccc3c(c2)OCCO3)cc(Br)c1OCC	-28.9%	2.24µM*	-8.7%[57.5 µM]	0.8%
CCN(CC)CCC#CC(O)(c1ccccc1)c1ccccc1	-12.4%	?	i	-2.0%
CCc1ccccc1NC(=O)Cc1c(C(=O)O)[nH]c2ccc(Cl)cc12	2.0%	6.2%	-4.2%	-3.0%
O=C(/C=C/c1ccc2c(c1)OCO2)NCCSCc1ccc(Cl)cc1	-12.7%	5.01µM*	-3.6%[57.5 µM]	9.5%
COc1ccc2oc(C(=O)OCC(=O)NCc3ccco3)c(C)c2c1	-3.7%	-16.2%	-12.3%	8.0%
CCCCC1C(=O)NN(c2ccccc2)C1=O (configuration not stated)	-15.1%	1.78µM*	i	4.6%
Cc1ccc2c(C)c(C(=O)Nc3ccc(S(=O)(=O)Nc4onc(C)c4C)cc3)oc2c1	-11.8%	-3.3%	i	-1.3%
CC1(C)SC(=S)N(NC(=O)Nc2cccc3ccccc23)C1N(O)C(=O)Nc1ccccc1 (configuration not stated)	-22.1%	11.2µM*	i	-12.0%
COC(=O)c1ccccc1NC(=O)c1cc(CN2CCOCC2)on1	-4.8%	4.5%	2.2%	.
CCCN(CCC)CC(O)CN(c1ccccc1)S(=O)(=O)c1ccc(C)cc1 (configuration not stated)	-23.7%	?	i	-0.4%
CCCCCOc1ccc(Br)cc1/C(C)=N/NC1=NCCN1	?	2.24µM*	-6.1%[57.5 µM]	0.9%
CCCNS(=O)(=O)c1ccc(Oc2ncc(C(F)(F)F)cc2Cl)cc1	-2.9%	11.2µM*	-33.9%	0.0%
COc1cccc(NC(=O)COC(=O)CCCC2=NS(=O)(=O)c3ccccc3N2)c1	3.4%	19.8%	-16.9%	-4.5%
Cc1ccc(S(=O)(=O)N2CCCCC2C(=O)Nc2ccc(N(C)C)cc2)cc1 (configuration not stated)	-13.1%	7.08µM*	-27.8%	11.4%
CCN(CC)CC(=O)NC12CC3CC(CC(C3)C1)C2	1.0%	-5.5%	i	2.1%
CCCCN(C)CCNC(=S)Nc1ccc2nc(N3CCN(CC)CC3)cc(C)c2c1	5.01µM*	1.12µM*	24.2%	11.3%
CSCCC(c1nc2ccccc2[nH]1)n1c(=O)c(-c2cccnc2)nc2ccccc21 (configuration not stated)	33.3%	-14.9%	-32.1%	.
COc1cc(CN2CCN(c3cccc(Cl)c3)CC2)cc(OC)c1OC	?	5.01µM*	i	9.0%
CSc1ccc(CCNc2ncnc3onc(C)c23)cc1	-1.4%	-20.1%	-86.7%	.
CCc1nnc(N2C(=O)c3ccccc3C2(O)c2ccccc2)s1 (configuration not stated)	5.2%	-18.2%	-6.0%	11.0%
CC(C(=O)N1CCCC1)N1CCN(S(=O)(=O)c2ccc(OC(F)(F)F)cc2)CC1 (configuration not stated)	-0.4%	-14.2%	i	0.3%
CCCCC[C@@H](C)N1C[C@H](COCc2ccccc2)Oc2cc(N3CCC[C@@H]3CO)ccc2S1(=O)=O	-14.0%	11.2µM*	-39.5%	-0.3%
COc1cc(S(=O)(=O)N2CCCN(C)CC2)ccc1NC(C)=O	-0.3%	13.6%	-18.6%	-1.1%
Cc1ccccc1S(=O)(=O)N1[C@@H](c2ccc(Br)cc2)C(C(=O)O)=CC[C@H]1c1ccc(Cl)cc1	-10.2%	?	-9.4%	-5.1%
SMILES	HEK293 tox	GLP-1R inv ag	PTHR1 agonist	GLP1R ag
Cc1cc(C)c(CN2CCN(CCCn3cnc(C(=O)Nc4ccc(C)c(C)c4)n3)CC2)c(C)c1	?	12.6µM*	-19.1%	-0.3%
Cc1cc(N2CCCC2)nc2ccc(NC(=S)NCCCN3CCC(C)CC3)cc12	?	5.01µM*	i	-2.3%
CCN(CC)P(=O)(Nc1cccc(C(F)(F)F)c1)c1ccc(N(C)C)cc1NC(=O)c1ccco1 (configuration not stated)	-8.4%	2.51µM*	3.5%	-5.4%
COc1cc(/C=C2/C(=O)NN(c3ccccc3)C2=O)cc(Br)c1O	-30.7%	?	-41.9%	-1.8%
CC1C/C(=N\NC(N)=S)c2cc(Cl)ccc2S1 (configuration not stated)	2.24µM*	?	-15.7%	-16.0%
COc1cc2nc(N3CCN(c4cc(C)ccc4C)CC3)nc(N)c2cc1OC	?	5.01µM*	-1.3%	-7.9%
Cc1c(NC(=O)c2nn(C(C)C)c(=O)c3ccccc23)c(=O)n(-c2ccccc2)n1C	4.1%	1.7%	i	-0.4%
COc1cc(C2C(C#N)=C(N)N(Nc3ccccc3)C3=C2C(=O)CC(C)(C)C3)ccc1OCc1ccccc1 (configuration not stated)	14.1%	3.16µM*	-18.0%[57.5 µM]	-13.8%
CCc1ccc(C(=O)NNc2ccc(Cl)cc2)cc1	?	1µM*	-19.4%	-3.1%
CCc1ccc(-n2nc(C)c3c(C(=O)Nc4cccc(C(F)(F)F)c4)cc(C)nc32)cc1	-26.7%	2.24µM*	-43.0%	.
COc1ccc(Cl)cc1-c1cc(C(=O)N[C@H](C)c2ccccc2)[nH]n1	1.3%	?	-19.2%	-4.0%
CC(C)Oc1ccc(CNC(=O)c2cccc(NC(=O)N3CCSc4ncccc43)c2)cc1	-3.0%	6.1%	-27.3%	.
Cc1cc(Br)ccc1NC(=O)CNC(=O)CN1C(=O)NC2(CCCCCC2)C1=O	0.1%	-17.1%	i	-0.5%
CC1(C(=O)NS(=O)(=O)Cc2ccccc2)CCN1C(=O)CCc1ccccc1 (configuration not stated)	1.0%	-18.2%	i	-2.7%
CS(=O)(=O)N1CCc2cc(S(=O)(=O)NCc3ccccc3Cl)ccc21	0.1%	7.4%	i	.
CCC(=O)c1ccccc1OCCCN1CCC(Cc2ccccc2)CC1	?	7.94µM*	-30.7%	8.1%
Cc1ccc(-c2nc3ccccc3c(=O)n2Cc2ccccc2)cc1	-8.3%	3.55µM*	i	16.5%
CCOC(=O)c1c(C)[nH]c(C(=O)OCC(=O)N(C)CC(=O)Nc2ccccc2Cl)c1C	-11.5%	-6.2%	-67.5%	10.5%
COc1cc(NC(=S)N2CCc3ccccc3C2)cc(OC)c1	-2.2%	-4.5%	i	7.8%
O=c1c2ccccc2sc2c(CO)ccc(NCCN3CCCCC3)c12	7.94µM*	10µM*	i	-13.3%
COc1ccc(CCNC(=O)c2cc(S(=O)(=O)N3CCCCC3)ccc2Cl)cc1	19.8%	8.91µM*	-23.2%	6.9%
Cc1ccc2ccc(C(Nc3ccccc3)c3ccc(F)cc3)c(O)c2n1 (configuration not stated)	-14.9%	?	i	.
